# Screening data as filed in PubChem.
# tim10-1 inh = inhibits growth of tim10-1 mutant yeast | S. cerevisiae tim10-1 ts strain growth, BacTiter-Glo, 24 h | inhibition, % at 20 µM | 330,000 tested, 2.2% active | AID 463190;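 active = inhibition of at least 40%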;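 note: mutant grown at 25 °C; 0% = DMSO wells with yeast and 100% = wells holding no yeast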
# NALP3 yeast inh = inhibitors of NALP3 inflammasome in yeast | 330,000 tested, 0.39% active | Yeast reconstituted NLRP3/ASC/caspase-1, beta-gal luminescence, 24 h | inhibition, % at 10 µM | AID 2825;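 active = inhibition of 50% or more; inactive = inhibition below 50%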;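 note: plate controls were induced DMSO wells for no effect and uninduced yeast grown without galactose for full effect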
# tim23-1 inh = inhibits growth of tim23-1 mutant yeast; 330,000 tested, 1.3% active; inhibition, % at 20 µM; S. cerevisiae tim23-1 growth, BacTiter-Glo luminescence, 24 h;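 active = growth inhibition of the mutant yeast at or above 50%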;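 note: temperature-sensitive mutant grown at 25 °C; plate controls were DMSO-treated mutant yeast for no effect and medium wells lacking yeast for full effect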
# PfHsp90 set2 = inhibits growth of yeast expressing Plasmodium falciparum Hsp90; S. cerevisiae expressing PfHsp90, BacTiter-Glo ATP, 48 h; yeast lacking PDR1 and PDR3 efflux regulators; inhibition, % at 9.4 µM; 310,000 tested, 0.32% active;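 active = every replicate shows inhibition above about 80%, whatever the replicate mean, limit read from the data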;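 note: 0% = DMSO neutral controls and 100% = 20 µM radicicol positive controls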
# TIM10 inh = TIM10 yeast growth inhibition; S. cerevisiae TIM10 strain growth, BacTiter-Glo luminescence, 24 h; inhibition, % at 10 µM; 330,000 tested, 1.4% active;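 active = inhibition of 40% or more at the single tested concentration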;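 note: wild-type TIM10 isogenic control strain grown at permissive 25 °C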
# NALP3 yeast conf = NALP3 inhibition confirmation in yeast. 1,300 tested, 81% active. yeast expressing human NALP3, luminescence. inhibition, % at 10 µM. shares compounds with NALP3 yeast inh; in the data active = inhibition above about 48%
# Casp1-ASC yeast = counter-screen for NALP3 inhibitors: yeast caspase-1-ASC; shares compounds with NALP3 yeast inh; 1,000 tested, 66% active; AID 488784; yeast expressing Caspase-1-ASC, luminescence counter screen; inhibition, % at 10 µM
# NALP3 yeast rt = retest-confirmed inhibitor of NALP3 in yeast | shares compounds with NALP3 yeast inh | yeast expressing human NALP3, luminescence read-out | inhibition, % at 10 µM | 1,000 tested, 53% active | AID 488794
# Active calls of the source: *; nt = no result shown. An excerpt weighted towards active compounds, which were near 3.7% of everything screened. Cut-off read from the data, not from the text of the source, unless noted: active = inhibition above about 50%; inactive = the rest.
SMILES,tim10-1 inh,NALP3 yeast inh,tim23-1 inh,PfHsp90 set2,TIM10 inh,NALP3 yeast conf,Casp1-ASC yeast,NALP3 yeast rt
Cc1ccc(C)c(CSc2nc3[nH]ncc3c(=O)[nH]2)c1,10.9,-11.0,8.9,3.5,19.5,nt,nt,nt
CCc1nc(SCc2cccnc2)c2c(=O)n(C)c(=O)n(C)c2n1,-2.0,53.3*,43.9,-43.1,-6.5,67.5*,58.2*,47.8
Cc1ccc(-c2cc3c(nn2)-c2ccccc2C3=O)cc1,9.6,17.5,18.8,4.4,30.6,nt,nt,nt
COc1ccccc1CNc1ncccc1[N+](=O)[O-],-4.6,50.0*,0.9,26.1,6.4,47.8*,37.4,39.4
O=C(CCl)Nc1ccc(N2CCCCCC2)cc1,6.1,59.8*,30.5,4.9,8.0,77.2*,76.0*,53.0*
C[C@]12CCC3C(CC[C@H]4CC(O)CC[C@]34C)C1CC/C2=N/O (stereo not given in full),-13.0,51.5*,3.0,-3.6,-12.2,73.5*,71.0*,54.9*
O=C(/C=C/c1cccs1)N1CCc2ccccc21,6.9,51.7*,22.3,13.6,-1.0,22.6,nt,nt
COc1ccccc1-c1oc2ccccc2c1C#CC(C)(C)O,-19.0,71.7*,38.8,20.5,0.5,59.0*,71.2*,59.8*
Cn1c(C(=O)N2CCCc3ccccc32)cc2sccc21,21.1,51.3*,44.8,-5.7,30.8,64.2*,39.8,35.2
Oc1ccccc1CNCCCN1CCOCC1,-5.2,15.9,-15.3,-20.8,-12.5,nt,nt,nt
Cc1ccc(N(CC(=O)NC(C)C)C(=O)CCC(=O)Nc2nccs2)cc1C,5.1,18.5,5.8,-64.8,5.3,nt,nt,nt
N#Cc1ccc(C(=O)OCCc2cc3ccccc3c(=O)o2)cc1,-12.5,43.5,9.0,-15.5,-5.4,nt,nt,nt
O=C(COC(=O)c1c(Cl)ccc(Cl)c1Cl)NC1CCS(=O)(=O)C1 (stereo not given),21.7,15.6,1.0,-0.1,-11.0,nt,nt,nt
Cc1nc(NC(=O)CSc2nnc(C3CC3)n2N)c(Cl)cc1Cl,-5.0,6.8,4.5,-28.6,-0.9,nt,nt,nt
Cc1coc(=N)n1CC(=O)c1ccc(Cl)cc1,8.8,-3.8,11.2,7.1,-4.5,nt,nt,nt
Cc1nn(C(C)C(=O)N/N=C/c2ccc(N(C)C)cc2)c(C)c1[N+](=O)[O-] (stereo not given),7.1,7.8,3.5,9.4,-0.6,nt,nt,nt
CCOc1ccccc1NC(=O)COc1cccnc1[N+](=O)[O-],4.2,58.8*,28.4,-3.6,6.4,74.3*,nt,nt
Cc1ccc(C)c(CSc2nnc(CCN)o2)c1,15.6,72.3*,8.1,nt,7.2,79.6*,64.7*,71.7*
CC1Oc2ccccc2N(Cc2ccccc2Cl)C1=O (stereo not given),24.3,-144.4,-1.3,-32.9,-7.0,6.0,nt,nt
O=C(NCc1ccco1)C(=O)NCC1OCCN1C(=O)c1ccc(Cl)cc1 (stereo not given),-4.0,9.1,12.1,4.8,-5.0,nt,nt,nt
C=C(Cl)COc1ccc2c(CC)cc(=O)oc2c1,14.4,50.8*,20.8,-11.1,-18.8,44.1,64.3*,56.4*
S=C(Nc1ccc(Cl)c(Cl)c1)NC1CCCCC1,36.1,52.6*,34.4,nt,33.9,59.2*,85.2*,68.5*
Cn1ccc(C(=O)OCC(=O)Nc2cccc3ccccc23)n1,21.0,8.8,22.8,7.6,4.5,nt,nt,nt
Cc1ccc(-c2nc3ccccc3c(=O)o2)cc1,2.9,17.1,3.7,14.4,-1.0,nt,nt,nt
C[C@H](CCC(=O)O)[C@H]1CC[C@H]2[C@@H]3CC[C@@H]4C[C@H](O)CC[C@]4(C)[C@H]3CC[C@]12C,21.1,71.9*,33.3,8.0,2.8,77.5*,78.2*,61.5*
SMILES,tim10-1 inh,NALP3 yeast inh,tim23-1 inh,PfHsp90 set2,TIM10 inh,NALP3 yeast conf,Casp1-ASC yeast,NALP3 yeast rt
CSc1nc2ccc(S(=O)(=O)N3CCCC3)cc2s1,-8.4,84.6*,-1.7,7.3,-9.9,86.1*,86.2*,80.4*
Cc1cnc(C(=O)NCC(=O)Nc2ccccc2Br)cn1,-3.7,2.5,-9.3,nt,-19.8,nt,nt,nt
Cc1ccc(C)c(NC(=O)Cn2ccn(-c3ccc4c(c3)OCO4)c(=O)c2=O)c1,4.5,10.7,1.7,10.6,3.1,nt,nt,nt
NCCc1nnc(SCc2c(Cl)cccc2Cl)o1,-10.0,83.5*,-4.7,6.6,-4.7,82.2*,83.2*,91.5*
CCOc1cc(S(=O)(=O)N2CCCC2)c(C)cc1C,11.1,39.0,14.7,-14.4,11.8,nt,nt,nt
C[C@@H](N)C(=O)NC[C@H]1CC[C@H](C(=O)N[C@@H](Cc2ccccc2)C(=O)O)CC1,-8.5,61.9*,-6.2,-2.8,12.6,75.8*,58.3*,63.3*
CCC(C)c1ccccc1NC(=O)c1cc2cccc([N+](=O)[O-])c2[nH]1 (stereo not given),-10.1,51.7*,20.5,nt,-109.1,22.2,nt,nt
CCCC(=O)c1ccc(N2CCCC2)c(F)c1,15.3,55.5*,12.7,16.2,3.8,12.8,nt,nt
COc1ccc(CC(=O)OCC(=O)NC2CCCC(C)C2C)cc1OC (stereo not given),12.5,1.2,22.2,nt,10.4,nt,nt,nt
Cc1ccc2c(c1C)-c1c(ccc(C)c1C)C(=O)C2=O,nt,nt,nt,102.8*,nt,nt,nt,nt
O=C(CSc1n[nH]c(-c2ccccc2)n1)Nc1ncc(Br)cc1Br,10.7,15.9,9.4,18.2,12.1,nt,nt,nt
Cc1cnc(N2C(=O)c3ccc([N+](=O)[O-])cc3C2=O)s1,-1.7,-1.9,14.8,-3.5,14.9,nt,nt,nt
Clc1ccc(/C=C/c2nc(Cl)c(-c3ccc(Cl)cc3)c(Cl)n2)cc1,8.2,12.7,1.4,4.4,4.5,nt,nt,nt
Cn1cc(S(=O)(=O)N2CCN(C(=O)c3ccco3)CC2)c(=O)n(C)c1=O,6.3,-7.5,-6.5,-4.2,-3.4,nt,nt,nt
O=C1c2cccc(O)c2C(=O)c2c(O)cccc21,21.5,60.3*,44.2,nt,26.7,64.5*,nt,nt
O=C(c1cc(-c2cccc(Cl)c2)on1)N1CCCC1,-14.6,58.9*,17.6,17.4,7.8,76.7*,76.2*,64.4*
COc1cc(CN(C)c2ncnc3sccc23)ccc1OC(F)F,-6.7,12.5,7.4,-7.5,-10.9,nt,nt,nt
CCCCCC(=O)N1CCN(CCN=CC2=C(O)CC(c3ccco3)CC2=O)CC1 (stereo not given),8.7,53.4*,19.2,nt,13.8,54.4*,42.9,51.8*
O=C1/C(=C\c2ccc3c(c2)OCO3)CCC/C1=C/c1ccc2c(c1)OCO2,0.1,50.0,14.0,20.0,19.7,48.8*,28.1,23.1
COc1ccc(-n2ncc(Cl)c(Cl)c2=O)cc1,-1.4,-17.7,-0.6,nt,-14.7,nt,nt,nt
COc1cccc(CNC(=O)c2ccc(Cl)c(S(=O)(=O)N3CCOCC3)c2)c1,-5.3,6.7,6.1,-23.2,7.8,nt,nt,nt
C=CCOc1ccc2c(c1)C(=NO)c1cc(OCC=C)ccc1-2,-0.4,27.7,21.0,-14.9,-19.3,nt,nt,nt
Cc1cccc(OCc2nc(C#N)c(N3CCCC3)o2)c1,12.1,56.7*,23.7,6.2,10.7,46.5,64.5*,51.3*
FC(F)(F)c1cc(-c2ccccc2)nc(NCc2cccnc2)n1,12.7,53.9*,-0.4,-20.1,20.6,24.4,nt,nt
COC(=O)C1=C(C)N(c2cccc(C)c2)C(=O)/C1=C\c1cccs1,9.2,22.2,34.5,9.0,9.4,nt,nt,nt
COc1ccc(-c2n[nH]c(=S)n2-c2ccc(C)cc2C)cc1,38.6,21.9,42.5,6.1,30.6,nt,nt,nt
